The values that follow come from PubChem BioAssay AID488969 (Vanderbilt High Throughput Screening Facility, 2010).

Over roughly 110,000 compounds, “z-score” has its median near -0.1; the highest 2% begin near 2. The entries come from a sample that favours the highest values as a whole. Activity calls are given as the source filed them.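 The calls were made as follows: active = z-score in the third read window above 3 or below -3; inactive = the rest.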

Chain of Metabotropic glutamate receptor 8 (Rattus norvegicus) (P70579 whole entry, looked up): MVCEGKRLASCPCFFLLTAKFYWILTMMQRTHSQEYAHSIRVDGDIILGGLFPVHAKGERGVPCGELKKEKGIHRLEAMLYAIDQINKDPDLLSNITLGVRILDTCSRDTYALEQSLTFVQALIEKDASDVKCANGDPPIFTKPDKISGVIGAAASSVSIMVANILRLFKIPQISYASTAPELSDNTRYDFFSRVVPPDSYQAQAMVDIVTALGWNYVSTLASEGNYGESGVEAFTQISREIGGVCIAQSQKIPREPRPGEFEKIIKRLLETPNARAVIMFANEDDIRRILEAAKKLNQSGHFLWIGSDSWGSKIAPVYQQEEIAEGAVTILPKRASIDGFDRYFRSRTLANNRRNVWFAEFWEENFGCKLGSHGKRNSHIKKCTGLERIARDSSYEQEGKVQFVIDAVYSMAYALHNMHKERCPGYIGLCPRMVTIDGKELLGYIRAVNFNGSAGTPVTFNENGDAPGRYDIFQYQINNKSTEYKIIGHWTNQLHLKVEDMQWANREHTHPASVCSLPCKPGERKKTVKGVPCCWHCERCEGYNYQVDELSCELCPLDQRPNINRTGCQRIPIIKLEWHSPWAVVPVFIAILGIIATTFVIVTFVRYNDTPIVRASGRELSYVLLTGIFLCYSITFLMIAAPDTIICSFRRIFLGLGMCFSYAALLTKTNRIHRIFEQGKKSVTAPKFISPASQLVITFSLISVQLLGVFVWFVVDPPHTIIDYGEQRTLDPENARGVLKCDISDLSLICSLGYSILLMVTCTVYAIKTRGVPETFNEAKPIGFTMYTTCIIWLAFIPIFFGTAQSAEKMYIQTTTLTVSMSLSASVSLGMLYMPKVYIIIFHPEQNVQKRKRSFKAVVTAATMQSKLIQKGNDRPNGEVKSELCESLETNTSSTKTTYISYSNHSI

This experiment addresses Metabotropic glutamate receptor 8 (Rattus norvegicus) (UniProt P70579). Put plainly: rat mGluR8 modulators via GIRK flux, primary screen, cell-based, thallium flux, HTS (AID 488969). To be noted: HEK293 rat mGluR8, GIRK (G protein-gated inwardly rectifying potassium channel) thallium flux, FluoZin2; at 10 µM; stronger effect = higher value; submaximal glutamate (EC20) added with thallium.
In the case of `CCCc1cc(-c2n[nH]c(C(=O)OCC)c2-c2cscn2)c(O)cc1O`, the z-score was -0.373.

Turning to `CCc1ccc2c(c1)C1(NN=C(c3cccc4ccccc34)S1)C(=O)N2` (stereo not drawn), the z-score was 4.02 (active).

`COc1ccc(CNC(=O)C2CCN(c3nccs3)CC2)cc1` displayed a z-score of -0.318.

`CCCCN(CCCC)C(=O)c1ccccc1NC(=O)CN1C(=O)c2ccccc2C1=O` yielded a z-score of -0.366.

As to `CN(C)/C=N/C(=S)Nc1ccccc1F`, the z-score is 0.0261.

As to `CCCCC1CC1C(=O)Nc1ncc2c(n1)CC(C)(C)CC2=O` (stereo not drawn), the z-score was -0.185.

On to `Cc1ccc(C2c3c(oc4ccc(Cl)cc4c3=O)C(=O)N2CCCN2CCOCC2)o1` (stereo not drawn), for which the z-score is 3.95 (active).

With `CCCn1c(Nc2ccccc2)nc2ccccc21`, the z-score was determined as -0.0673.

For `O=C(CN1CCN(c2cccc(C(F)(F)F)c2)CC1)Nc1cccc(C(F)(F)F)c1`, the z-score was 1.

Compound `CN(C)S(=O)(=O)c1cccc(NC(=S)N/N=C/C(c2ccccc2)c2ccccc2)c1` displayed a z-score of 0.384.

For `Cc1ccc2[nH]c(=O)c(CN(Cc3cccs3)S(=O)(=O)c3ccc4c(c3)OCCO4)cc2c1`, the z-score was 0.0485.

For `CN(C(=S)Nc1ccc(Oc2ccccc2)cc1)C1CCCCC1`, the z-score came to 0.0776.

In the case of `COc1ccccc1/C=C1\NC(=S)N(CC2CCCO2)C1=O` (stereo not drawn), the z-score is 0.246.

`C#CC1(O)CC(C)N(C)C(C)C1` (stereo not drawn): the z-score is -0.0403.

In turn, `CCCCN(CC)CCCNC(=O)c1cc2c(=O)n(C)c3ccccc3c2n1C` gave a z-score of 2.54.

In turn, `Cn1c(SCCOc2ccccc2Cl)nnc1-c1cccs1` showed a z-score of -0.314.

Take `CCCCOc1ccc(C(=O)OC2CC(C)N(C)CC2C)cc1` (stereo not drawn): the z-score is 3.48 (active).

In the case of `O=C(NC(=S)Nc1ccc(N2CCOCC2)cc1)c1cccc(Cl)c1`, the z-score was 4.95 (active).

In turn, `Cc1ccc(NC(=O)c2cc(N3C(=O)C=CC3=O)ccc2Cl)cc1C` came in with a z-score of -0.0892.

In the case of `O=c1c(-c2ccc(Cl)cc2)[n+]([O-])c2ccccc2n1O`, the z-score is 14 (active).

For `COC(=O)C1=CN(C(C)C)C=C(C(=O)OC)C1c1cc2c(cc1Br)OCO2`, the z-score was -0.0368.

In the case of `Cc1nn(CCc2n[nH]c(=S)n2C2CCCCC2)c(C)c1Br`, the z-score is -0.451.

For the compound `O=C(Cn1nnc(-c2ccccc2)n1)N=Nc1c(O)[nH]c2ccccc12`, the z-score was -0.0918.

`FC(F)(F)c1cccc(NC(=S)NCc2ccccn2)c1` yielded a z-score of 0.164.

Turning to `CCOC(=O)Cc1csc(SCC(=O)Nc2cccc(Cl)c2)n1`, the z-score was 0.368.

As for `Nc1nc(SCC(=O)NCCCO)nc2sc3c(c12)CCC3`, the z-score is 1.08.

`N#Cc1c(N)nc(SCc2ccccc2)c(C#N)c1-c1ccco1`: the z-score was 11.4 (active).

For the compound `CN(C)C(=O)N1CCCC(C(=O)NCc2ccccc2)C1` (stereo not drawn), the z-score was -0.341.

In the case of `Cc1cccc(NC(=O)COC(=O)c2ccccc2-c2nc3ccccc3s2)c1C`, the z-score was determined as -0.272.

`CCCn1c(SCC(=O)N2CCCc3ccccc32)nnc1-c1ccccn1`: the z-score was -0.0622.

Regarding `Fc1ccc(CSc2nc3ccccc3[nH]2)c2ccccc12`, the z-score is 10.7 (active).

`CCC(C(=O)OC)n1cnc2c(nnn2-c2ccc(OC)cc2)c1=O` (stereo not drawn): the z-score was -0.912.

Turning to `Cc1sc(NC(=O)c2ccco2)c(C(=O)c2ccc(Cl)cc2)c1C`, the z-score was -0.135.

`COc1ccc(Cl)cc1C(=O)CSc1nnnn1C1CCCCC1` came in with a z-score of -0.333.

On to `CC(C)(C)Nc1nc(Cl)nc(NC(C)(C)C)n1`, for which the z-score worked out at -0.0263.

`COc1ccccc1NC(=O)CNC(=O)c1ccccc1C`: the z-score was 0.371.

Compound `CCSc1nnc(NC(=O)c2cc(C)nc3ccccc23)s1` registered a z-score of 0.31.

For the compound `O=C(CCNC(=O)c1ccccc1Cl)NCC12CC3CC(CC(C3)C1)C2`, the z-score is -0.16.

For `O=S(=O)(Nc1ccc2nc(-c3ccc(Br)o3)[nH]c2c1)c1ccccc1`, the z-score is -0.849.

`Fc1ccc(CNC(=S)Nc2ccc(Cl)cc2Cl)cc1`: the z-score is 0.134.

Turning to `Cc1cc(C)n(-c2nc3nonc3nc2-n2nc(C)cc2C)n1`, the z-score came to 0.084.

Take `CN(Cc1ccccc1)C(=S)NC(=O)C1CCCCC1`: the z-score is 1.47.

`NC(=O)c1ccc(F)cc1`: the z-score is 0.635.

In the case of `COc1ccc(C(C)N2CC34C=CC(O3)C(C(=O)O)C4C2=O)cc1` (stereo not drawn), the z-score is 0.302.

Compound `Cc1c(NC(=O)c2cnn3c(C(F)(F)F)cc(-c4ccco4)nc23)c(=O)n(-c2ccccc2)n1C` registered a z-score of 0.95.

For `CC(C)(C)c1ccc(C(=O)NCc2cccnc2)cc1`, the z-score was 0.116.

In turn, `C/C(=N/NC(=O)CNc1ccc(C)cc1)c1ccc(Br)s1` had a z-score of 0.214.

On to `CCOC(=O)c1ccccc1NC(=O)Nc1ccc(OC)c(OC)c1`, for which the z-score was 0.154.

In turn, `CON(c1nc(Cl)nc(N(C)C)n1)S(=O)(=O)c1ccccc1Cl` returned a z-score of 2.79.

`CS(=O)(=O)c1ccc(Sc2nc3ccccc3[nH]2)c([N+](=O)[O-])c1` registered a z-score of -0.102.

`CCC(=O)N1N=C(c2c(-c3ccccc3)c3cc(Cl)ccc3[nH]c2=O)CC1c1ccco1` (stereo not drawn) returned a z-score of -0.155.

As to `CCOCCCNCC(=O)NC1(C)C2CCC(C2)C1(C)C` (stereo not drawn), the z-score was -0.581.

Consider `Cc1sc2nc(C3CC3)nc(SCC(=O)N3CC(=O)Nc4ccccc43)c2c1C`, for which the z-score was 3.69 (active).

The compound `CC(=O)N=C1SC2CS(=O)(=O)CC2N1c1ccc(-c2nc3ccc(C)cc3s2)cc1` (stereo not drawn) came in with a z-score of 0.0589.

On to `CCn1c(=O)c(C(=O)NCCCO)c(O)c2ccccc21`, for which the z-score was 3.51 (active).

`CC1CCCC(C)N1C(=O)CSc1nnc(NC(=O)Cc2cccs2)s1` (stereo not drawn): the z-score is -1.05.

Consider `O=C1CC(c2ccc(S(=O)(=O)Nc3cc(C(F)(F)F)cc(C(F)(F)F)c3)cc2)CN1` (stereo not drawn), for which the z-score was 0.112.

Compound `Cc1csc(N(C(=O)c2cccc(S(=O)(=O)N(C)C)c2)c2ccccc2)n1` returned a z-score of 2.2.

Turning to `COc1ccc(OC)c(NC(=O)C(=O)NNC(=O)c2cccs2)c1`, the z-score is 1.69.

In the case of `C=CCn1c(N)c(C(=O)NCc2ccco2)sc1=S`, the z-score was 0.688.

For `CCc1ccc(S(=O)(=O)NCCc2csc(-c3cccnc3)n2)s1`, the z-score was -0.459.

`Cc1c(CCOC(=O)CC23CC4CC(CC(C4)C2)C3)sc[n+]1Cc1ccccc1` registered a z-score of 0.256.

`C=CCNC(=O)c1ccc(-c2nc(-c3ccccc3)cs2)cc1` displayed a z-score of 0.133.

The compound `O=C(CSCC(=O)N1CCOCC1)Nc1nc(-c2ccc3c(c2)OCO3)cs1` had a z-score of 2.

For `Cc1[nH]c2ccc(F)cc2c(=O)c1SC(F)(F)C(F)F`, the z-score was -1.3.

In turn, `Cc1ccc(C(=O)Nc2nnc(-c3ccco3)o2)cc1` returned a z-score of 0.435.

For the compound `COCCCNC(=O)CS(=O)(=O)Cc1nc(-c2cccc(OC)c2)oc1C`, the z-score is 0.565.

`COc1ccc(-c2nnn(CCc3nn[nH]n3)n2)cc1` returned a z-score of -0.103.
